AID504770 = E. coli YBA685 growth inhibition, screen for V. cholerae RctB inhibitors; E. coli YBA685 rctB-dependent plasmid, OD600 growth, 3 h; stronger effect = lower value; z-score (test concentration not listed); 130,000 tested, 0.27% active; AID 504770; in the data active means z-score below about -2, passing the limit was not always enough
Mtb MbtI inh = blocks the Mycobacterium tuberculosis siderophore enzyme MbtI; P9WFX0; purified MbtI enzyme, fluorescence intensity read-out; inhibition, % (concentration not given with the values); 100,000 tested, 0.89% active; in the data active means inhibition mostly above about 56%, no sharp cut-off; inactive means mostly below about 77%
Mtb MenB inh = Mtb MenB enzyme inhibition; inhibition, % (no concentration beside the values); P9WNP5; 100,000 tested, 0.43% active; MenB enzyme assay, absorbance read-out; in the data active means inhibition above about 21%, passing the limit was not always enough
Target sequence (P9WNP5 whole entry, looked up): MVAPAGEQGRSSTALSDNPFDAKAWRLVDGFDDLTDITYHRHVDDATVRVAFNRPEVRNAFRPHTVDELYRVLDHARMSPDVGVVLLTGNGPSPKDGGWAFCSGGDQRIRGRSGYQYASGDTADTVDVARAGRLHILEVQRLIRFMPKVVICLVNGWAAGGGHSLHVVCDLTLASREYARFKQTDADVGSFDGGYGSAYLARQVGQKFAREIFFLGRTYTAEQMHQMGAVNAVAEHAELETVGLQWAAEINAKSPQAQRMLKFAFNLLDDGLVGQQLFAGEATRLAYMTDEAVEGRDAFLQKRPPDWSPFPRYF
PV pol inh = inhibitors of poliovirus RNA polymerase binding and polymerization. P03300. poliovirus polymerase elongation, fluorescence polarization; stronger effect = lower value. % elongation, % (compound at 16.7 µg/mL). 150,000 tested, 0.66% active. AID 588519; in the data active means % elongation below about 90%
* hit, by the source's call; ! = not confirmed by another sample. An excerpt weighted towards active compounds, which were near 1.4% of everything screened.

Screening CCOC(=O)c1sc(SCC(=O)c2ccc(Cl)cc2Cl)nc1C returned AID504770 -0.3, Mtb MbtI inh 0, Mtb MenB inh 1 and PV pol inh 86*.
`Fc1ccccc1OC1OCCOC1Oc1ccccc1F` (stereo unspecified) gave AID504770 -0.4, Mtb MbtI inh -7 and PV pol inh 104.
Screening C=C1c2c(Cl)ccc(O)c2C(O)=C2C(=O)[C@]3(O)C(O)=C(C(N)=O)C(=O)[C@@H](N(C)C)[C@@H]3[C@@H](O)[C@H]12 returned AID504770 -4.2*, Mtb MbtI inh -54, Mtb MenB inh 4 and PV pol inh 102.
`O=C(NC1CCCC1)C(c1ccccc1)N(CC1CCCO1)C(=O)Cn1nnc2ccccc21` (stereo unspecified) gave AID504770 -2, Mtb MbtI inh -19, Mtb MenB inh 19 and PV pol inh 102.
O=C(Nc1ccc(-c2nc3cc(Cl)ccc3o2)cc1)c1cc2ccccc2o1 was read as PV pol inh 49*.
For CS(=O)(=O)c1ccc(F)cc1 the results were AID504770 0.45, Mtb MbtI inh 2, Mtb MenB inh 7 and PV pol inh 103.
For Nc1cccc2c1C(=O)N(C(=O)/C=C/c1cccc(F)c1)C2=O the results were AID504770 0.3, Mtb MbtI inh 12, Mtb MenB inh -36 and PV pol inh 82*.
COc1ccc(CC(=O)O/N=C(\N)c2ccccc2)cc1 was read as AID504770 -0.05, Mtb MbtI inh -12, Mtb MenB inh -47 and PV pol inh 103.
S=C(NCc1ccco1)Nc1ccccc1 was read as AID504770 0.95, Mtb MbtI inh 4, Mtb MenB inh 37* and PV pol inh 102.
`COc1ccc(C(NC(=O)CCCN2C(=O)c3ccccc3C2=O)c2ccccc2)cc1` (stereo unspecified) gave AID504770 -0.35 and Mtb MbtI inh -6.
`O=C(CCN1C(=O)c2ccccc2C1=O)OCc1ccco1` gave AID504770 -0.5, Mtb MbtI inh 0, Mtb MenB inh 1 and PV pol inh 90*.
`CSc1ccccc1NC(=O)CN(C)Cc1nnc(-c2ccccc2)o1` gave AID504770 -0.3, Mtb MbtI inh -20, Mtb MenB inh -3 and PV pol inh 105.
Cc1ccc(S(=O)(=O)NC(CO)C(=O)O)cc1 (stereo unspecified) was read as AID504770 -0.65, Mtb MbtI inh 5, Mtb MenB inh 31* and PV pol inh 102.
`O=C(/C=C/Sc1ccc(Cl)cc1)c1ccccc1` gave AID504770 0.4, Mtb MbtI inh -10, Mtb MenB inh -8 and PV pol inh 101.
Screening CCNC(=O)Oc1cccnc1I returned AID504770 -1.1.
Screening O=C1CC(Sc2ccccc2)C(=O)N1c1ccccc1 (stereo unspecified) returned AID504770 0.65, Mtb MbtI inh 64*, Mtb MenB inh 2 and PV pol inh 103.
Screening Cn1nc(C2CC2)cc1C(=O)O returned AID504770 -0.35, Mtb MbtI inh 2, Mtb MenB inh 30* and PV pol inh 102.
`CC(=O)c1cccc(NC(=O)c2oc3c(c2C)-c2nn(Cc4ccc(Cl)cc4)cc2CC3)c1` gave PV pol inh 93.
Screening CCOCCCNC1CC(C)CC(C)(C)C1 (stereo unspecified) returned AID504770 -2.2*, Mtb MbtI inh -17, Mtb MenB inh -14 and PV pol inh 101.
Screening c1nc2c3sc4nc(N5CCOCC5)c5c(c4c3ncn2n1)CCC5 returned AID504770 1.4, Mtb MbtI inh 1, Mtb MenB inh 28* and PV pol inh 100.
For O=C(CCCN1C(=O)c2ccccc2C1=O)NC1=NCCS1 the results were AID504770 -0.5, Mtb MbtI inh 2, Mtb MenB inh -17 and PV pol inh 100.
Screening COc1ccc(C(=O)CNc2cc(C)ccc2C)c(F)c1 returned AID504770 -0.05.
For NS(=O)(=O)c1ccc(N=Cc2c3ccccc3cc3ccccc23)cc1 the results were AID504770 -0.1, Mtb MenB inh -40 and PV pol inh 102.
N#Cc1c(SCCCOc2ccccc2)sc2c(=O)[nH]c(=O)[nH]c12 was read as AID504770 -0.85, Mtb MenB inh 21* and PV pol inh 103.
Screening Cc1ccc(C(=O)Nc2nncs2)cc1 returned AID504770 -0.55, Mtb MbtI inh 16, Mtb MenB inh 26* and PV pol inh 101.
For CCCCCOc1ccc(C(=O)CCN2CCOCC2)cc1 the results were AID504770 0.05, Mtb MbtI inh 92*, Mtb MenB inh -7 and PV pol inh 103.
`CCOC(=O)c1[nH]c(CSc2cccc[n+]2[O-])c(C(=O)OCC)c1C` gave AID504770 -1.2, Mtb MbtI inh 37, Mtb MenB inh -30 and PV pol inh 66*.
For Cc1c(C)c(NC(=O)/C=C/C(=O)O)c(C)c(C)c1NC(=O)/C=C/C(=O)O the results were AID504770 1.4, Mtb MbtI inh 60*, Mtb MenB inh 10 and PV pol inh 103.
Screening O=C1NC2(O)/C(=N/NC(=O)c3ccccc3O)c3ccccc3C2(O)N1 (stereo unspecified) returned AID504770 1.3, Mtb MbtI inh 17, Mtb MenB inh -42 and PV pol inh 104.
For Cc1cccc(/C=N/NC(=O)c2ccccn2)c1O the results were AID504770 -2.3*, Mtb MbtI inh -6, Mtb MenB inh -78 and PV pol inh 104.
Screening Cc1nn(C)c2c1S(=O)(=O)N=C(SCc1c(F)cccc1Cl)S2 returned AID504770 1.6, Mtb MbtI inh 84*, Mtb MenB inh -7 and PV pol inh 88*.
Clc1c(CSc2nncn2-c2ccccc2)nc2ncccn12 was read as AID504770 -0.1.
Screening CCOC(=O)c1c(NC(=O)/C(C#N)=C/c2ccc(OC)cc2)sc2c1CCC2 returned PV pol inh 106.
For C[C@H]1c2cccc(O)c2C(O)=C2C(=O)C3(O)C(O)=C(C(N)=O)C(=O)[C@@H](N(C)C)[C@@H]3[C@@H](O)[C@@H]21 (stereo partly specified) the results were Mtb MbtI inh 3, Mtb MenB inh -12 and PV pol inh 101.
`O=C(COc1ncnc2sccc12)N1CCc2ccccc21` gave AID504770 0.85, Mtb MbtI inh -6, Mtb MenB inh 7 and PV pol inh 110.
`O=c1c(Cl)c(Cl)cnn1-c1ccccc1` gave AID504770 -0.35 and Mtb MbtI inh -13.
For Cc1cc(Nc2ccc(NNC(=O)c3ccc(F)cc3)nn2)n(-c2ccccc2)n1 the results were AID504770 -0.2, Mtb MbtI inh 0, Mtb MenB inh 0 and PV pol inh 98.
`COC(=O)c1ccc(C(=O)OC)cc1` gave AID504770 0.3, Mtb MenB inh -14 and PV pol inh 105.
For COc1ccccc1CC1(C)NC(=O)N(CC(=O)c2ccc3c(c2)OCO3)C1=O (stereo unspecified) the results were AID504770 0.75, Mtb MbtI inh 20, Mtb MenB inh 3 and PV pol inh 107.
For CCOc1ccc(NC(=O)Cn2c(=O)n(CC(=O)NCCc3ccccc3)c(=O)c3sccc32)cc1 the results were PV pol inh 81*.
`Cc1nc(C(=O)Oc2ccc(Cl)cc2)sc1C(=O)Oc1ccc(Cl)cc1` gave AID504770 0, Mtb MbtI inh 55, Mtb MenB inh -7 and PV pol inh 42*.
For O=c1c(=N\O)/c(=N/O)c(=O)c2ccccc12 the results were AID504770 -5.3*, Mtb MbtI inh 25, Mtb MenB inh -12 and PV pol inh 60*.

Bioassay records: PubChem, ICCB-Longwood Screening Facility, Harvard Medical School
